# Measurements: ChEMBL document CHEMBL3988442, “University of Dundee, Small-Polar-MMV Screening Library” (2021)
# For some assays here: Entries with a potency or affinity are not part of this list.
# Columns and labels:
# Parameters in all cases: scale not given: direction of the effect not stated beside the values
# [1] = molecular target: Protein translocase subunit SecA (Escherichia coli (strain K12)) (UniProt P10408); assay: Assay to Identify E. coli SecA ATPase Inhibitors; type: functional; details: 30 µM
# Sequence of Protein translocase subunit SecA (Escherichia coli (strain K12)) (P10408 whole entry): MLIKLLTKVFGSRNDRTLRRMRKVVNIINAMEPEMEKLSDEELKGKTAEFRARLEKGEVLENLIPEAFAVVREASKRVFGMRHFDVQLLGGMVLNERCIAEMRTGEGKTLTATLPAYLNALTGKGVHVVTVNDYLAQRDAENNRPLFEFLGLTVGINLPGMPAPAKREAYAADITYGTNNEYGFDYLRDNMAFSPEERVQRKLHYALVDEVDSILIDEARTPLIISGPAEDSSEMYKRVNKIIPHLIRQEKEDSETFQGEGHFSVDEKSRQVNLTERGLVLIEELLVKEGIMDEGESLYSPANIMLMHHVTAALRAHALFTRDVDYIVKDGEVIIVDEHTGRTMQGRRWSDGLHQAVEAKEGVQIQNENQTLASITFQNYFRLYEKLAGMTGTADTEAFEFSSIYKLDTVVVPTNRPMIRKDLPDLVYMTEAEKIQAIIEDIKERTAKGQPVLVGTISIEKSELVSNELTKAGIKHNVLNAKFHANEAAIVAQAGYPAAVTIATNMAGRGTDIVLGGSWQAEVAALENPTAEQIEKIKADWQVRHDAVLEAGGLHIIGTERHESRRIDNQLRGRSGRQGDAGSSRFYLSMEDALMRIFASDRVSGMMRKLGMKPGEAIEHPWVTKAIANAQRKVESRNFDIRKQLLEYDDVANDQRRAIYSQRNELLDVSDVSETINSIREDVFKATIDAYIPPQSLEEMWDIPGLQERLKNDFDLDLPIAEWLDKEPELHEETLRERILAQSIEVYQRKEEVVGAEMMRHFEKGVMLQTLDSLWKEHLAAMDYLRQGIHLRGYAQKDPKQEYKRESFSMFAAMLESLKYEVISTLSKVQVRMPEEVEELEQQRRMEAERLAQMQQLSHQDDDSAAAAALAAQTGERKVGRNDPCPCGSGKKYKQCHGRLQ
# [2] = molecular target: T1, Ubiquitin-activating enzyme e1, putative (Leishmania donovani (strain BPK282A1)) (UniProt E9BSI1); assay: Leishmania donovani Ubiquitin Activating Enzyme (LdE1); type: functional; details: 30 µM
# T1 sequence (whole entry): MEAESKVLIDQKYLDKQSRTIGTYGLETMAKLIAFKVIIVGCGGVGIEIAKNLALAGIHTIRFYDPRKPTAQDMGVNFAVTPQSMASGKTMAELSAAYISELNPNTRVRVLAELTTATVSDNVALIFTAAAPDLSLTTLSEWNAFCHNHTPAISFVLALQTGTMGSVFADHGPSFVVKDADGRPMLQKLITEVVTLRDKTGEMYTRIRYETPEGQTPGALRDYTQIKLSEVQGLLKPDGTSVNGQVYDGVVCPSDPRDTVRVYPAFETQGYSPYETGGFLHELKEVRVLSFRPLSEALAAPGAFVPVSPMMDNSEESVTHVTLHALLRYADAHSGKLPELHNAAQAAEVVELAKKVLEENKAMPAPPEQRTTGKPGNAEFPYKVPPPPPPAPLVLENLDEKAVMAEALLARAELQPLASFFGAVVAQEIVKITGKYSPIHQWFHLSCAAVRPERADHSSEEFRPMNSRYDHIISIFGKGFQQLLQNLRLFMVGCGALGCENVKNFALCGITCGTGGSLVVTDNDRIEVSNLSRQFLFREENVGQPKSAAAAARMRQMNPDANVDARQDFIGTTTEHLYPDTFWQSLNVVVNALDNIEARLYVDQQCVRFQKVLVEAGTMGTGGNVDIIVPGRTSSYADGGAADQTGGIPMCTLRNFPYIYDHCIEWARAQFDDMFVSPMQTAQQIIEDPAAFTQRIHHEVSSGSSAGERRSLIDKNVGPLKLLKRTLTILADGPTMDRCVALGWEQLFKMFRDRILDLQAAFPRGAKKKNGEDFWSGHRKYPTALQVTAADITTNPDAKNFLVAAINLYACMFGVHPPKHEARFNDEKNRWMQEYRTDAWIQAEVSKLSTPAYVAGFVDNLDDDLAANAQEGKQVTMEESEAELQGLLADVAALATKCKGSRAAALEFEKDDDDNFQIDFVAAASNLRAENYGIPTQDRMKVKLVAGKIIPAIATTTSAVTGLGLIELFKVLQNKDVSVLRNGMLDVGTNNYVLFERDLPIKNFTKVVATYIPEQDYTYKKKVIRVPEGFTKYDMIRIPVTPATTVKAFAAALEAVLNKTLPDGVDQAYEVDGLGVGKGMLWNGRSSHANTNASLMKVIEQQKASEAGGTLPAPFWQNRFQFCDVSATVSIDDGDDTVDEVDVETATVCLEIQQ
# [3] = molecular target: AMP-activated protein kinase, AMPK (Homo sapiens) (UniProt P54646+O43741+P54619+Q9UGJ0+Q9Y478+Q13131+Q9UGI9); assay: AMP-dependent Kinase enzyme assay. An in vitro enzyme assay that detects ADP turnover that is directly proportional to AMPK activity. This uses naive AMPK that is activated during the assay with MK-8722; type: functional; details: 30 µM
# [4] = molecular target: Sialic acid-binding Ig-like lectin 9 (Homo sapiens) (UniProt Q9Y336); assay: Hs-Siglec9 ALPHAscreen SOP 20170721; details: 10 µM
# Sequence of Sialic acid-binding Ig-like lectin 9 (Homo sapiens) (Q9Y336 whole entry): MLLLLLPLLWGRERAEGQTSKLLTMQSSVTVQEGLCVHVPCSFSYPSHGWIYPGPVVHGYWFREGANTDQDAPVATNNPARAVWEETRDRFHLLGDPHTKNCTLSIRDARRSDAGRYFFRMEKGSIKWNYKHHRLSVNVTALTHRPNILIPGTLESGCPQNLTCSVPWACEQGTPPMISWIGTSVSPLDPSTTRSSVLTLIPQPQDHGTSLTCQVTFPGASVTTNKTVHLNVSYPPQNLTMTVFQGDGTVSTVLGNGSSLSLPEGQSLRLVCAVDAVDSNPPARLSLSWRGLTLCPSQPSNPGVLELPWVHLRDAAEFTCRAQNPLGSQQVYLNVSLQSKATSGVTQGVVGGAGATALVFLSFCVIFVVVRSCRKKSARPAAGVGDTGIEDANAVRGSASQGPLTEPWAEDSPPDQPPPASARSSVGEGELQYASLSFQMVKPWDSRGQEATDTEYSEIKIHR
# Trypanosoma cruzi = assay: Trypanosoma cruzi phosphomannomutase and mannose-1-phosphate guanylyltransferase assay; type: functional; details: 10 µM
# [5] = molecular target: T2, Arginase-2, mitochondrial (Homo sapiens) (UniProt P78540); assay: in vitro enzyme assay to detect the production of urea directly proportional to the activity of Arginase II; type: functional; details: 33.3 µM; further: in the data most compounds retested in dose-response had high values
# T2 sequence (whole entry): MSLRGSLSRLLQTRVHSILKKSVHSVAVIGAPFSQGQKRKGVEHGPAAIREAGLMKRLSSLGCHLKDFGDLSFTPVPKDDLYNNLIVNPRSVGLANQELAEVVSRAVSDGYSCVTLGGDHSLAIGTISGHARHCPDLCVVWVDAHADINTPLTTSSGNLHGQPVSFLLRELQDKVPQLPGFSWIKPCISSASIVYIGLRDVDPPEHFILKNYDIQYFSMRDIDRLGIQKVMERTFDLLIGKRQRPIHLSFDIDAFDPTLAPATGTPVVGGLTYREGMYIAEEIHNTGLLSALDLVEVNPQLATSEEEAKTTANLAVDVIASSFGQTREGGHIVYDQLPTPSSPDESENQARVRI
# [6] = molecular target: T3, Proteasome subunit beta (Trypanosoma cruzi) (UniProt O96673); assay: Trypanosoma cruzi proteasome chymotrypsin-like activity (TcProtChymo) assay.; further: in the data most compounds retested in dose-response had high values; type: functional; details: 9.37 µM
# T3 sequence (whole entry): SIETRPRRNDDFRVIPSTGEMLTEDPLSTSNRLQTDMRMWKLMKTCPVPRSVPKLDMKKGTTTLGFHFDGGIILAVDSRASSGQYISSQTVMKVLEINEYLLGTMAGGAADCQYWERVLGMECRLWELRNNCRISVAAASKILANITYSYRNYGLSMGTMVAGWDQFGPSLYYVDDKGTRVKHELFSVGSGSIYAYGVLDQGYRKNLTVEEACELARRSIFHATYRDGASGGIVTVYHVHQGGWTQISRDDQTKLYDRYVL
# Homo sapiens = species on record: Homo sapiens; assay: To identify inhibition of the IFN signalling (Jak-Stat) pathway via expression of an eGFP reporter gene under the control of an IFN-stimulated response element (ISRE) containing MxA promoter.; type: functional; details: 30 µM
# [7] = molecular target: T4, Tyrosyl-tRNA synthetase, putative (Trypanosoma cruzi (strain CL Brener)) (UniProt Q4DSP6); assay: Trypanosoma cruzi tyrosyl tRNA synthetase (TcYRS) _High Tyrosine SOP; type: functional; details: 30 µM; further: in the data most compounds retested in dose-response had high values
# T4 sequence (whole entry): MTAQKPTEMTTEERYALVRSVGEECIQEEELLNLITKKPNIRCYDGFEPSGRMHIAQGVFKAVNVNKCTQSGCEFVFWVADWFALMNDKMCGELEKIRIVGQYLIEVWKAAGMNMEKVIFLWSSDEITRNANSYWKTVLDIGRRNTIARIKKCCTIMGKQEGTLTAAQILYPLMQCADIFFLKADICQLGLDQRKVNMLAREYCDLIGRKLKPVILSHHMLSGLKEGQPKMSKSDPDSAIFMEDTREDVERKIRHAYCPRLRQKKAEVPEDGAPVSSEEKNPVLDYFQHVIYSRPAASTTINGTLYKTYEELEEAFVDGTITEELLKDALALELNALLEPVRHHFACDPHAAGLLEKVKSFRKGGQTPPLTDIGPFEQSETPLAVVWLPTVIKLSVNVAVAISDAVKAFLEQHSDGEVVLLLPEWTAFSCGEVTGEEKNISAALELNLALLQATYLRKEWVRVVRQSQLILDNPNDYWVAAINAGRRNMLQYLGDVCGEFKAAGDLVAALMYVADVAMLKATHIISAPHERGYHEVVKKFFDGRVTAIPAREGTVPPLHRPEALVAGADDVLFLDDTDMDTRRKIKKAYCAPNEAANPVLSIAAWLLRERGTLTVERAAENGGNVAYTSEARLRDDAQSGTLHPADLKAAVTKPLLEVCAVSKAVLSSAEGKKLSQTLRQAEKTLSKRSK
# [8] = molecular target: T4, Tyrosyl-tRNA synthetase, putative (Trypanosoma cruzi (strain CL Brener)); assay: Trypanosoma cruzi tyrosyl tRNA synthetase (TcYRS) SOP; type: functional; details: 30 µM
# [9] = molecular target: Chromo domain-containing protein 1 (Saccharomyces cerevisiae (strain ATCC 204508 / S288c) (Baker's yeast)) (UniProt P32657); assay: ScCHD-1 Enzyme Inhibition Assay; type: functional; details: 30 µM; further: in the data most compounds retested in dose-response had high values
# Sequence of Chromo domain-containing protein 1 (Saccharomyces cerevisiae (strain ATCC 204508 / S288c) (Baker's yeast)) (P32657 whole entry, the tested form may be a part): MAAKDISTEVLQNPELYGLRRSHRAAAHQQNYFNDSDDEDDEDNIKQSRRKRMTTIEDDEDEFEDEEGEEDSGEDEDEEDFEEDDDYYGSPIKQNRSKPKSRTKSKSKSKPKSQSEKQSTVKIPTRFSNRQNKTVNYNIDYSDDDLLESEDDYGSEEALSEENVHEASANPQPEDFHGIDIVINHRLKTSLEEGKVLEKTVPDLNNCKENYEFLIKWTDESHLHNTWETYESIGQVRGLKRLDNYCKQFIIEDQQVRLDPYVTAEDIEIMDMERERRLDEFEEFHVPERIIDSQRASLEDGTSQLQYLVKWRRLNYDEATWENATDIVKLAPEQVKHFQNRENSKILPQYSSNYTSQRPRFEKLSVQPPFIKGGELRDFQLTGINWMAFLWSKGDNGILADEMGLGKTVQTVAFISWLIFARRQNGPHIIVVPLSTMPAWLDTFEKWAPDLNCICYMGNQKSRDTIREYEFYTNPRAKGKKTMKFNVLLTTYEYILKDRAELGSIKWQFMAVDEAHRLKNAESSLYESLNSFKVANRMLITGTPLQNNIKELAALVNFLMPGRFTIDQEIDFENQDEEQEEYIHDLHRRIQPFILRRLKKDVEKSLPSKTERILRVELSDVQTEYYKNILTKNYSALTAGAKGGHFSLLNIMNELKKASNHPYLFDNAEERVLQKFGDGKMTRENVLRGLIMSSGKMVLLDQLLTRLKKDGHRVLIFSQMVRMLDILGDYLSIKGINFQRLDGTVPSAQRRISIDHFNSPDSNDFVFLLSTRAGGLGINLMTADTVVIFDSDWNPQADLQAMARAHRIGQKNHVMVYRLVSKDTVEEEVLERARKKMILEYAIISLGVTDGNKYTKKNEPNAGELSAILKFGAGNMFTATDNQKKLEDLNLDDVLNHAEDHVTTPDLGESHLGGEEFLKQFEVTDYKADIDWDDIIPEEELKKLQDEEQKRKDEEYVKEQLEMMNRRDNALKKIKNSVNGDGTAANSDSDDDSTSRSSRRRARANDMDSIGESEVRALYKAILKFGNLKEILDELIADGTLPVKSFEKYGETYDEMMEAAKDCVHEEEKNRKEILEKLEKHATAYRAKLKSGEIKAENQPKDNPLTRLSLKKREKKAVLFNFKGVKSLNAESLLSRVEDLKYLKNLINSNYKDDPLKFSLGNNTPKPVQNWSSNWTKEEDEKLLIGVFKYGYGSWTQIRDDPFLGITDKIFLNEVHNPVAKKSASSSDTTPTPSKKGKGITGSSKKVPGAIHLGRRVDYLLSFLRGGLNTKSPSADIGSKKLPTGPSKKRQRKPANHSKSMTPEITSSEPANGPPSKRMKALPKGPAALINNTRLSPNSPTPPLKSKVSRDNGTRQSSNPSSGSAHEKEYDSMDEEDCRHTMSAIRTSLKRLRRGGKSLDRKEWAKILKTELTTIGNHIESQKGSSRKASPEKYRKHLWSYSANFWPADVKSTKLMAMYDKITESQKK
SMILES,Percent Effect [1],Percent Effect [2],Percent Effect [3],Percent Effect [4],Percent Effect (Trypanosoma cruzi),Percent Effect [5],Percent Effect [6],Percent Effect (Homo sapiens),Percent Effect [7],Percent Effect [8],Percent Effect [9]
CCN1CCCC1CN(CCN(C)C)S(=O)(=O)c1ccc(C#N)cc1 (stereo unspecified),-3.88%,5.48%,-10.9%,21.3%,4.5%,0.909%,3.73%,3.29%,4.3%,15%,-5.33%
CCc1nccn1C1CCCN(C(=O)c2ccc3nncn3c2)C1 (stereo unspecified),-5.07%,7.79%,-4.63%,9.34%,5.06%,-1.78%,2.03%,9.22%,6.8%,19.5%,-7.6%
Cc1ccc2c(n1)N(CCn1cccn1)CCN(C(=O)NC1CC1)C2,-4.03%,10.8%,-7.12%,26.1%,6.55%,-1.24%,18.1%,-2.83%,5.38%,16.1%,-4.31%
Cn1cnc2c1C(COCC1CC1)CN(Cc1ccsc1)C2 (stereo unspecified),-1.29%,13%,3.5%,-4.76%,-1.68%,7.1%,20.2%,6.71%,6.35%,11.5%,-6.29%
Cn1cnc2c1C(COCc1ccccc1)N(Cc1ccncc1)CC2 (stereo unspecified),-1.94%,2.67%,-0.486%,11.9%,-1.16%,-25.6%,7.69%,-15.2%,3.12%,10%,-6.37%
COc1ncccc1C(=O)N1CCC(CNC(C)=O)CC1,-4.18%,5.33%,-0.618%,3.6%,-2.43%,1.56%,6.28%,-6.88%,4.92%,13.6%,-5.96%
CCCNCc1cc2c(C)cc(C)cc2n2c(=O)n(C)nc12,-5.13%,4.05%,11%,0.45%,4.94%,9.05%,5.62%,16.2%,4.3%,3.9%,-20%
COCc1cncc2c1CCN(C(=O)c1ccc(C)o1)C2,-3.33%,10.7%,1.34%,-0.678%,-4.63%,-60%,6.33%,-0.987%,4.17%,5%,-6.41%
CCNC(=O)N1CCN(Cc2nc3ccccc3[nH]2)[C@@H]2CS(=O)(=O)C[C@@H]21,-3.35%,5.41%,-2.19%,-3.56%,-4.2%,2.23%,15.2%,1.54%,4.3%,11.1%,-3.76%
CCOC(C)c1nc(CN2CCC(CNC(C)=O)CC2)cs1 (stereo unspecified),-1.27%,0%,-5.03%,0.273%,1.93%,-2.86%,8.97%,-19.2%,-0.529%,-2.44%,-2.65%
CCOC1CCCN(C(=O)NCCc2ccn(-c3ccccc3)n2)C1 (stereo unspecified),-2.03%,20.8%,-1.06%,-7.16%,-0.49%,-2.74%,12.1%,0.938%,5.71%,18.8%,-17.1%
Cc1ccc(NC2CCN(C(=O)Cc3csc(C)n3)CC2)nn1,-0.935%,21.6%,-5.18%,-3.82%,-8.02%,1.2%,18.6%,4.91%,7.39%,16.1%,-4.45%
COc1ccccc1CNC(=O)N1CCCC(c2nncn2C)C1 (stereo unspecified),-3.81%,13.2%,-5.69%,4.78%,0.654%,1.08%,6.85%,5.9%,7.39%,23.5%,-3.47%
CN(C)C(=O)N[C@@H]1CN(Cc2ccc3c(c2)OCO3)[C@@H]2CCCO[C@@H]21,-4.35%,5.33%,4.23%,8.52%,-0.386%,-58.6%,14.5%,1.11%,7.29%,17.5%,-5.44%
CCS(=O)(=O)N1CCO[C@H]2[C@H](OCCCn3cccn3)CC[C@@H]21,-0.913%,-2.67%,-2.06%,-3.13%,3.48%,-47.1%,5.3%,-0.821%,-4.17%,7.5%,-1.55%
COCCC(=O)N1CC[C@@H](N(C)C)[C@@H]1Cc1ccccc1,-3.9%,5.33%,10.6%,4.93%,-0.394%,-1.17%,5.37%,-2.67%,5.32%,6.41%,-0.866%
